Assay results: PubChem BioAssay
Active and inactive are the calls of the source.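 The calls were made as follows, unless noted: active = fluorescence slope higher than the sample average by over 3 SD (cut at about -0.22 in these data, passing the limit was not always enough); inactive = the rest.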

What was measured:
[1] = inhibitors of TNFa-induced NFkB p65 translocation, primary screen, imaging, HUVEC, MLSMR starter and 10KST1 sets (AID 438;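 active = inhibition above 20% together with a positive visual image hit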;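 also: compound added about 3h40 before a 20 min TNFalpha stimulation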;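 as to inhibition: signal is the nuclear over cytoplasmic p65 intensity ratio per well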); conditions: HUVEC TNFa-induced p65 nuclear translocation; cell count: measured here: nuclei count (cytotoxicity indicator), at 2.08 µM; inhibition: at 2 µM, stronger effect = higher value, 0% TNFa-plus-vehicle, 100% no-TNFa wells
[2] = reduction of polyQ htt aggregates in cells – imaging, exon1htt(103Q)mCFP cells, high-content imaging, primary screen (AID 483;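 active = visual image review flags a hit and inhibition of aggregation exceeds 20%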;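 also: compound exposure lasted 3 days before fixation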;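 as to nuclei count: percent of the per-plate median nuclei count of sample wells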); conditions: exon1htt(103Q)mCFP cell line, aggregate imaging, at 2 µM; inhibition of aggregation: stronger effect = higher value; nuclei count: measured here: cell count, toxicity
[3] = endothelial E-selectin expression blockers – imaging, HUVEC, immunofluorescence, MLSMR starter and 10KST1 sets, primary screen (AID 487;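 active = visually confirmed hit in the image check and inhibition above 20%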;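 as to inhibition: signal is fraction of cell area covered by stained E-selectin grains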;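 as to nuclei count: 100% = median nuclei count of all wells on the same plate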); conditions: HUVEC TNFalpha-induced E-selectin immunofluorescence imaging, at 2 µM; inhibition: stronger effect = higher value; nuclei count: measured here: cell number, toxicity
[4] = target: Voltage-gated potassium channel subunit beta-2 (Rattus norvegicus) (UniProt P62483); assay: inhibitors of rat Kvbeta2 reductase activity – biochemical, NADPH fluorescence, primary screen (AID 622); conditions: recombinant KvBeta, 4-cyanobenzaldehyde reduction, at 10 µM, stronger effect = higher value;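 also: slope of raw intensity against log time taken from 70 to 1610 s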
Sequence of Voltage-gated potassium channel subunit beta-2 (Rattus norvegicus) (P62483 whole entry, looked up): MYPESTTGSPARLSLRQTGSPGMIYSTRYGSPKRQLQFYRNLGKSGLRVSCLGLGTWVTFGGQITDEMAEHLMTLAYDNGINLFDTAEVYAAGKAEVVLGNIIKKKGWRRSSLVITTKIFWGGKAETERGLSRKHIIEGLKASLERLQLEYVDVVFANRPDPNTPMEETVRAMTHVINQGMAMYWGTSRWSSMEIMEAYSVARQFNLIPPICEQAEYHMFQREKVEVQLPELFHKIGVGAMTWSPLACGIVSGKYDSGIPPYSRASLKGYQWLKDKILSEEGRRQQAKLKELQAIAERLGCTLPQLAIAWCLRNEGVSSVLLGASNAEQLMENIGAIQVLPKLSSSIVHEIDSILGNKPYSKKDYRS

[5] = target: Voltage-gated potassium channel subunit beta-2 (Rattus norvegicus) (UniProt P62483); assay: enhancers of rat Kvbeta2 NADPH turnover – biochemical, NADPH fluorescence, primary screen (AID 623;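 active = NADPH fluorescence slope more negative than the mean of all samples by about 3 SD, 99.7% confidence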;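 also: fluorescence intensity change per second fitted from 20 to 320 s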); conditions: Recombinant KvBeta, NADPH fluorescence decrease slope, 10 min; at 10 µM; stronger effect = lower value
[6] = target: Alpha-2C adrenergic receptor (Homo sapiens) (UniProt P18825); assay: compounds altering alpha2C-coupled GIRK flux – cell-based, HEK293 alpha2C/GIRK1/2, thallium flux, primary screen (AID 624;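 active = fluorescence slope after compound addition differing from the mean of all screened samples at 99.7% confidence, in either direction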;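 also: slope of fluorescence ratio to pre-addition baseline per second over 15 to 24 s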); conditions: thallium flux BTC fluorescence, at 10 µM, actives lie on both sides
Sequence of Alpha-2C adrenergic receptor (Homo sapiens) (P18825 whole entry, looked up): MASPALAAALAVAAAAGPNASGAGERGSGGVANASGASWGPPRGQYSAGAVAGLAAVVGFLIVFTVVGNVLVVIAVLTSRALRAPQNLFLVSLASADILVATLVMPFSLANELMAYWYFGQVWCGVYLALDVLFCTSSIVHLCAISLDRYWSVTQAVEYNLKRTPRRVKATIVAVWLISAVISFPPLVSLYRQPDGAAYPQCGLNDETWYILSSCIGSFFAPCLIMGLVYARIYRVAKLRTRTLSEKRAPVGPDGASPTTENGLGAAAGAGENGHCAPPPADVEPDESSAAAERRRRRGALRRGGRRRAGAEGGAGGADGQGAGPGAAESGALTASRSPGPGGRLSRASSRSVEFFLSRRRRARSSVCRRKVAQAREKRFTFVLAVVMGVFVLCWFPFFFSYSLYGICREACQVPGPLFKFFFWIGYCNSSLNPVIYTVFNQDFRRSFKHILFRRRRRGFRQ

[7] = blockers of RIG-like receptor reporter activation – cell-based, Sendai virus stimulus, luciferase, 10K MLSCN set, TLR/RLR signaling modifier project, primary screen (AID 602276;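 active = inhibition at or above 50% at 10 µM; inactive = inhibition below 50%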;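 also: firefly luciferase from ISG56 promoter only with Renilla not read in this screen; 0% = Sendai virus plus DMSO and 100% = medium plus DMSO without virus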); conditions: HEK293 RL24 IRF3 luciferase reporter, at 10 µM, stronger effect = higher value
[8] = TLR3 IRF3 reporter activation blockers – cell-based, poly I:C stimulus, luciferase, 10K MLSCN set, primary screen (AID 602277;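 active = inhibition of the reporter signal at or above 50%; inactive = inhibition below 50%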); conditions: HEK293-TLR3 RL24 IRF3 luciferase reporter, at 10 µM, stronger effect = higher value

Cc1cc(NC(=O)CSc2nc3ccccc3n2CC(=O)N2CCCCC2)no1
cell count [1]: 722
inhibition [1]: -2% (inactive)
inhibition of aggregation [2]: -15% (inactive)
nuclei count [2]: 108%
inhibition [3]: -70.8% (inactive)
nuclei count [3]: 119%
fluorescence slope [4]: -0.475 (inactive)
NADPH fluorescence slope [5]: -4.9e-05 (inactive)
slope [6]: 0.00628 (inactive)
inhibition [7]: 14.5% (inactive)
inhibition [8]: 29.1% (inactive)

FC(F)(F)c1nnc2sc(-c3cccs3)nn12
cell count [1]: 382
inhibition [1]: -4% (inactive)
inhibition of aggregation [2]: -16.2% (inactive)
nuclei count [2]: 84.9%
inhibition [3]: -28.5% (inactive)
nuclei count [3]: 96.5%
fluorescence slope [4]: -0.567 (inactive)
NADPH fluorescence slope [5]: -4.5e-05 (inactive)
slope [6]: 0.00576 (inactive)
inhibition [7]: 10.9% (inactive)
inhibition [8]: 11.3% (inactive)

CCOC(=O)c1oc2ccccc2c1NC(=O)c1cccc(OC)c1OC
cell count [1]: 553
inhibition [1]: -14.1% (inactive)
inhibition of aggregation [2]: -13% (inactive)
nuclei count [2]: 104%
inhibition [3]: 23.6% (inactive)
nuclei count [3]: 82.8%
fluorescence slope [4]: -0.616 (inactive)
NADPH fluorescence slope [5]: -1.9e-05 (inactive)
slope [6]: 0.00654 (inactive)
inhibition [7]: -0.203% (inactive)
inhibition [8]: -6.33% (inactive)

CN(C)CCCN1C(=O)c2oc3ccccc3c(=O)c2C1c1cccs1 (centres undefined)
cell count [1]: 665
inhibition [1]: -1.2% (inactive)
inhibition of aggregation [2]: -8.2% (inactive)
nuclei count [2]: 107%
inhibition [3]: -25.6% (inactive)
nuclei count [3]: 132%
fluorescence slope [4]: -0.443 (inactive)
NADPH fluorescence slope [5]: 4e-06 (inactive)
slope [6]: 0.00339 (inactive)
inhibition [7]: 7.52% (inactive)
inhibition [8]: 8.07% (inactive)

CCC(=O)N1CCc2cc(S(=O)(=O)CCC(=O)Nc3ccc(F)c(F)c3)ccc21
cell count [1]: 571
inhibition [1]: 5.2% (inactive)
inhibition of aggregation [2]: 6.1% (inactive)
nuclei count [2]: 96%
inhibition [3]: -68.8% (inactive)
nuclei count [3]: 111%
fluorescence slope [4]: -0.423 (inactive)
NADPH fluorescence slope [5]: -1.2e-05 (inactive)
slope [6]: 0.00293 (inactive)
inhibition [7]: -11.6% (inactive)
inhibition [8]: -3.44% (inactive)

COc1cccc(C2C(C(=O)c3ccc(C)o3)=C(O)C(=O)N2CCCN(C)C)c1 (centres undefined)
cell count [1]: 239
inhibition [1]: -10.9% (inactive)
inhibition of aggregation [2]: 45.3% (active)
nuclei count [2]: 83.9%
inhibition [3]: -110% (inactive)
nuclei count [3]: 111%
fluorescence slope [4]: -0.592 (inactive)
NADPH fluorescence slope [5]: -5.1e-05 (inactive)
slope [6]: 0.00639 (inactive)
inhibition [7]: 10.4% (inactive)
inhibition [8]: 15.6% (inactive)

CCN(CC)S(=O)(=O)c1ccc2oc(SCc3ccc(F)cc3)nc2c1
cell count [1]: 707
inhibition [1]: -9.4% (inactive)
inhibition of aggregation [2]: 6.8% (inactive)
nuclei count [2]: 104%
inhibition [3]: -6.6% (inactive)
nuclei count [3]: 110%
fluorescence slope [4]: -0.604 (inactive)
NADPH fluorescence slope [5]: -6.8e-05 (inactive)
slope [6]: 0.00777 (inactive)
inhibition [7]: 1.12% (inactive)
inhibition [8]: -39.5% (inactive)

CCOC(=O)N1CCC(NC(=O)CSCc2nc(-c3cccc(OC)c3)oc2C)CC1
cell count [1]: 292
inhibition [1]: 4.4% (inactive)
inhibition of aggregation [2]: -9% (inactive)
nuclei count [2]: 94.6%
inhibition [3]: -30.2% (inactive)
nuclei count [3]: 124%
fluorescence slope [4]: -0.498 (inactive)
NADPH fluorescence slope [5]: -5.4e-05 (inactive)
slope [6]: 0.00445 (inactive)
inhibition [7]: 9% (inactive)
inhibition [8]: -6.15% (inactive)

CC(=O)Nc1c(C(=O)O)[nH]c2ccccc12
cell count [1]: 463
inhibition [1]: -9.1% (inactive)
inhibition of aggregation [2]: -7.5% (inactive)
nuclei count [2]: 96%
inhibition [3]: -46.4% (inactive)
nuclei count [3]: 104%
fluorescence slope [4]: -0.367 (inactive)
NADPH fluorescence slope [5]: -2e-05 (inactive)
slope [6]: 0.00513 (inactive)
inhibition [7]: 0.607% (inactive)
inhibition [8]: 19.4% (inactive)

Cc1nc2cc(N3CCCCC3)c(NC(=O)c3cccnc3)cc2c(=O)n1Cc1ccccc1
cell count [1]: 751
inhibition [1]: -10.1% (inactive)
inhibition of aggregation [2]: 1.2% (inactive)
nuclei count [2]: 93.3%
inhibition [3]: -2% (inactive)
nuclei count [3]: 99.1%
fluorescence slope [4]: -0.167 (inactive)
NADPH fluorescence slope [5]: 2.6e-06 (inactive)
slope [6]: 0.00435 (inactive)
inhibition [7]: -3.36% (inactive)
inhibition [8]: -14% (inactive)

CC1C(=O)C(C)C(c2cccs2)NC1c1cccs1 (centres undefined)
cell count [1]: 295
inhibition [1]: -1.4% (inactive)
inhibition of aggregation [2]: 10.2% (inactive)
nuclei count [2]: 68.6%
inhibition [3]: 13.7% (inactive)
nuclei count [3]: 87.4%
fluorescence slope [4]: -0.501 (inactive)
NADPH fluorescence slope [5]: 9.3e-06 (inactive)
slope [6]: 0.00548 (inactive)
inhibition [7]: 3.78% (inactive)
inhibition [8]: 3.34% (inactive)

FC(F)Oc1ccc(-c2csc(Cc3nnc4n3CCCCC4)n2)cc1
cell count [1]: 578
inhibition [1]: -3.5% (inactive)
inhibition of aggregation [2]: -9% (inactive)
nuclei count [2]: 113%
inhibition [3]: 84.7% (active)
nuclei count [3]: 83.2%
fluorescence slope [4]: -0.535 (inactive)
NADPH fluorescence slope [5]: 7.5e-06 (inactive)
slope [6]: 0.00442 (inactive)
inhibition [7]: -0.365% (inactive)
inhibition [8]: -11.8% (inactive)

COc1ccccc1N1C(=O)CC(Sc2nc(C)cc(C)n2)C1=O (centres undefined)
cell count [1]: 613
inhibition [1]: -8.2% (inactive)
inhibition of aggregation [2]: 15% (inactive)
nuclei count [2]: 95.3%
inhibition [3]: -30.9% (inactive)
nuclei count [3]: 90.9%
fluorescence slope [4]: -0.447 (inactive)
NADPH fluorescence slope [5]: -9.1e-05 (inactive)
slope [6]: 0.0075 (inactive)
inhibition [7]: 14.5% (inactive)
inhibition [8]: 19.3% (inactive)

O=S(=O)(c1ccc(Oc2ccc(-c3nnco3)cc2)nc1)N1CCC(Cc2ccccc2)CC1
cell count [1]: 396
inhibition [1]: -10.6% (inactive)
inhibition of aggregation [2]: -26.7% (inactive)
nuclei count [2]: 102%
inhibition [3]: -1% (inactive)
nuclei count [3]: 108%
fluorescence slope [4]: -0.508 (inactive)
NADPH fluorescence slope [5]: -5e-05 (inactive)
slope [6]: 0.00554 (inactive)
inhibition [7]: 1.05% (inactive)
inhibition [8]: 5.84% (inactive)
